Drawing on PubChem BioAssay (NCI), this text covers growth for eight molecules.

The structures appear in SMILES notation. The panel holds about 83,000 compounds, 20% with a hit somewhere; the sample as a whole holds those more often.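 Cell lines were cultured in 96-well plates, exposed to a single compound concentration, and assessed for percent growth 48 hours later.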 Unmarked numbers belong to inactive results. Calls of active or inactive are those of the source. How the source made its calls: active means growth percent below 10; inactive means the rest.

Test systems include HCT-15 colon; HT29 colon; SNB-75 CNS; SNB-19 CNS; U251 CNS; PC-3 prostate; UACC-62 melanoma; LOX IMVI melanoma; SK-MEL-28 melanoma; SK-MEL-2 melanoma; EKVX NSCLC; SN12C renal; UO-31 renal; TK-10 renal; ACHN renal; CAKI-1 renal; A498 renal; CCRF-CEM leukemia; MOLT-4 leukemia.
What all share (test): NCI-60 one-dose screen, 48 h (100 = growth as untreated, 0 = no growth, -100 = all killed)
Conditions in all cases: 10 µM unless noted

For the molecule `Brc1cccc(-c2cc(-c3cnc4c(c3)OCCO4)n[nH]2)c1`, the growth in the experiment with HCT-15 colon is 21.1%; with HT29 colon, 18.8%; with SNB-75 CNS, 46.9%; with SNB-19 CNS, 59.8%; in the experiment on U251 CNS, 43.3%; in the experiment with PC-3 prostate, 79.1%. Further, the growth is 55.5% in the experiment with UACC-62 melanoma; 37.1% in the experiment with LOX IMVI melanoma; 59% in the experiment with SK-MEL-28 melanoma; 52.1% with SK-MEL-2 melanoma; 50.4% with EKVX NSCLC; 62.8% in the experiment on SN12C renal. For the same molecule, the growth in the experiment on UO-31 renal was 51%; in the experiment on TK-10 renal it was 89.9%; in the experiment on ACHN renal, 51.6%; in the experiment on CAKI-1 renal, 51.8%; in the experiment on A498 renal, 50.6%; with CCRF-CEM leukemia it was 36.7%. In addition, the growth with MOLT-4 leukemia was 34.1%.
Take `COc1ccc(C(C)=C(c2ccc(OCCN3CCCCCC3)cc2)c2ccc(OCCN3CCCCCC3)cc2)cc1`: the growth in the experiment with HCT-15 colon is -82.1% (active); in the experiment on HT29 colon it was -49.9% (active); in the experiment on SNB-75 CNS, -12% (active); with SNB-19 CNS, -51.7% (active); with U251 CNS, -77.9% (active); in the experiment on PC-3 prostate, -54.6% (active). The growth with UACC-62 melanoma was -65.2% (active); in the experiment on LOX IMVI melanoma, -84% (active); in the experiment on SK-MEL-28 melanoma, -89.3% (active); in the experiment on SK-MEL-2 melanoma, -65.2% (active); with EKVX NSCLC, 1.68% (active); in the experiment with SN12C renal it was 0.944% (active). The growth is -79.3% (active) with UO-31 renal; 27.1% in the experiment with TK-10 renal; -57.8% (active) with ACHN renal; -45.9% (active) in the experiment with CAKI-1 renal; 27.9% in the experiment on A498 renal; -5.35% (active) in the experiment on MOLT-4 leukemia.
On to `CC(O)c1cccc(/C(N)=N/C(N)=N/c2nc3ccccc3s2)c1` (stereo not given), for which the growth was 56.7% with HCT-15 colon; 110% in the experiment with HT29 colon; 80% with SNB-75 CNS; 89.3% with SNB-19 CNS; 74.2% in the experiment on U251 CNS; 64.9% with PC-3 prostate. In addition, the growth is 87.8% in the experiment with UACC-62 melanoma; 64.3% with LOX IMVI melanoma; 100% with SK-MEL-28 melanoma; 107% with SK-MEL-2 melanoma; 91.9% in the experiment on EKVX NSCLC; 86.9% in the experiment on SN12C renal. Also, the growth is 89.2% in the experiment with UO-31 renal; 133% in the experiment on TK-10 renal; 86.6% in the experiment with ACHN renal; 101% in the experiment on CAKI-1 renal; 90.7% in the experiment with A498 renal; 84% with CCRF-CEM leukemia. In the experiment with MOLT-4 leukemia, the growth was 83.9%.
For the molecule `NC(=O)c1ncn2c(=O)n(CCF)nnc12`, the growth in the experiment on HCT-15 colon is 80.4%; with HT29 colon, 57.4%; in the experiment with SNB-75 CNS, 50.6%; with SNB-19 CNS, 96.1%; in the experiment with U251 CNS, 93.7%; with PC-3 prostate it was 71.6%. The growth with UACC-62 melanoma was 49.6%; in the experiment with LOX IMVI melanoma, 26.1%; in the experiment on SK-MEL-28 melanoma, 87%; in the experiment on SK-MEL-2 melanoma it was -6.14% (active); in the experiment with EKVX NSCLC it was 92.5%; in the experiment on SN12C renal, 85.5%. In addition, the growth in the experiment on UO-31 renal is 41%; in the experiment with TK-10 renal, 44.3%; with ACHN renal it was 62.2%; with CAKI-1 renal it was 34%; in the experiment with A498 renal it was 101%; with CCRF-CEM leukemia, 28.5%. Besides, the growth in the experiment with MOLT-4 leukemia is 29.9%.
Regarding `CC(=O)N(O)CCCCCNC(=O)CCC(=O)N(O)CCCCCNC(=O)CCC(=O)N(O)CCCCCN(CCCCCCCCCC[P+](c1ccccc1)(c1ccccc1)c1ccccc1)CCCCCCCCCC[P+](c1ccccc1)(c1ccccc1)c1ccccc1`, the growth was 51.1% with HCT-15 colon; 5.49% (active) in the experiment with HT29 colon; -11% (active) with SNB-75 CNS; 17.2% in the experiment on SNB-19 CNS; 6.66% (active) in the experiment on U251 CNS; 19.6% in the experiment with PC-3 prostate. Further, the growth was -10.6% (active) with UACC-62 melanoma; -15% (active) in the experiment on LOX IMVI melanoma; 13.4% with SK-MEL-28 melanoma; -46.7% (active) in the experiment with SK-MEL-2 melanoma; 5.96% (active) in the experiment on EKVX NSCLC; 1.45% (active) in the experiment with SN12C renal. Further, the growth in the experiment with UO-31 renal was 52.3%; in the experiment with TK-10 renal, 26.5%; with ACHN renal it was 29.7%; in the experiment on CAKI-1 renal, 29.3%; with CCRF-CEM leukemia it was 5.87% (active); in the experiment on MOLT-4 leukemia it was 8.41% (active).
In the case of `COc1cc2cc(Oc3ccc(NC(=O)c4cc(C(F)(F)F)cc(C(F)(F)F)c4)cc3)c(C)nc2cc1OCCN1CCOCC1`, the growth was 47.1% in the experiment on HCT-15 colon; 63.8% in the experiment on HT29 colon; 47.7% in the experiment with SNB-75 CNS; 87.6% with SNB-19 CNS; 55% in the experiment on U251 CNS; 41.7% in the experiment on PC-3 prostate. For the same molecule, the growth was 59.3% in the experiment with UACC-62 melanoma; 69.6% with LOX IMVI melanoma; 70.8% with SK-MEL-28 melanoma; 101% with SK-MEL-2 melanoma; 57.7% with EKVX NSCLC; 83% in the experiment on SN12C renal. The growth in the experiment on UO-31 renal was 55.8%; with TK-10 renal it was 105%; in the experiment with ACHN renal, 77.3%; in the experiment with CAKI-1 renal it was 52.8%; in the experiment on A498 renal, 55%; in the experiment on CCRF-CEM leukemia it was 45%. The growth in the experiment on MOLT-4 leukemia is 66.1%.
Consider `O=C(Nc1cccc(Cl)c1)Nc1nc2cc([N+](=O)[O-])ccc2o1`, for which the growth with HCT-15 colon is 29.4%; in the experiment with HT29 colon it was 71.6%; in the experiment on SNB-75 CNS, 72.9%; in the experiment with SNB-19 CNS, 31.3%; with U251 CNS, 23.3%; in the experiment on PC-3 prostate, 29.8%. Besides, the growth is 29.1% in the experiment on UACC-62 melanoma; 40.4% with LOX IMVI melanoma; 36.2% with SK-MEL-28 melanoma; 45.5% in the experiment on SK-MEL-2 melanoma; 27.8% in the experiment on EKVX NSCLC; 35.3% with SN12C renal. Further, the growth was 59.3% with UO-31 renal; 94.9% in the experiment on TK-10 renal; 47.8% in the experiment on ACHN renal; 62% in the experiment on CAKI-1 renal; 28.3% with A498 renal; 25% in the experiment on CCRF-CEM leukemia. For the same molecule, the growth with MOLT-4 leukemia was 33.8%.
As for `CC1CC(=O)C2=C(C1)Nc1ccc(Br)cc1CC2c1c[nH]c2ccc(Br)cc12` (stereo not given), the growth in the experiment on HCT-15 colon is 27.1%; with HT29 colon it was 11.1%; in the experiment with SNB-75 CNS it was -7.47% (active); with SNB-19 CNS it was 54.7%; in the experiment on U251 CNS, 53.1%; in the experiment on PC-3 prostate, 31.3%. For the same molecule, the growth in the experiment on UACC-62 melanoma was 42.1%; in the experiment with LOX IMVI melanoma it was 34.9%; in the experiment on SK-MEL-28 melanoma, 57.2%; in the experiment with SK-MEL-2 melanoma, 37.3%; in the experiment on EKVX NSCLC it was 41.2%; in the experiment on SN12C renal, 53.6%. Moreover, the growth was 50.9% in the experiment on UO-31 renal; 79.4% with TK-10 renal; 48.6% with ACHN renal; 38.1% in the experiment with CAKI-1 renal; 19.7% with A498 renal; 29.7% in the experiment on CCRF-CEM leukemia. Also, the growth in the experiment with MOLT-4 leukemia is 35.8%.
